Data as given in PubChem BioAssay (NCI).
This is part of a sample that, as a whole, favours compounds with a hit. Of some 83,000 tested, about 20% had one in any assay.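 Assay: single dose, 48 h. Readout: percent growth (0 = no net growth; negative = cell death). Active: <10.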 Values without a mark were called inactive. Calls of active or inactive are those of the source.

Each compound was assayed on IGROV1 ovarian (assay: NCI-60 one-dose screen, 48 h (100 = growth as untreated, 0 = no growth, -100 = all killed)). Settings: 10 µM unless noted.
`CC1CC2Oc3ccc(Cl)cc3C(=O)N2O1` (stereo not drawn) gave a growth of 125%.
With `COc1cccc(C(=O)NCCNc2cc(-c3cn(-c4ccccc4)nc3-c3cccc(OC)c3)ccn2)c1` the growth was 74.1%.
With `CN(C)c1ccc(-c2ccc3[nH]c(=O)nc(-c4ccccc4)c3c2)cn1` the growth was 49.7%.
In the case of `CCN(CC)CCCCCCNc1cc(OC)c(Cl)c2cccnc12`, the growth is reported as 86.6%.
In the case of `NC(=N\N=C/c1ccccc1[N+](=O)[O-])/C(N)=N\N=C/c1ccccc1[N+](=O)[O-]`, the growth is reported as 136%.
With `C[n+]1cc2cc(C(N)=O)[nH]c3c(=N)c(Cl)c(N)c1c23` the growth was 65.1%.
For `COc1ccc(C2=Nc3c(N)ncnc3NC(c3ccc4c(c3)OCO4)C2)cc1` (stereo not drawn), the growth was 37%.
Compound `CCN(CC)CCN1C(=O)c2c(c(C)c3c(oc4cc(O)ccc43)c2C)C1=O` has a growth of 91.9%.
Work on `O=C(Nc1ccccc1Cl)Oc1ccc(-c2ccccc2)cc1` yielded a growth of 108%.
For `O=C1/C(=C/c2ccc(F)cc2)C=C(c2ccccc2)N1CCc1ccccc1`, the growth was 62.3%.
`Cc1cc(Cl)ccc1Nc1nc(C(F)(F)F)ccc1C(=O)N/N=C/c1ccc(N(C)C)cc1` showed a growth of 21%.
`CCN1CCN(c2cc(C)nc(NCc3cc(Nc4ccnc5cc(Cl)ccc45)ccc3F)n2)CC1` showed a growth of 59.1%.
`CCN(CC)CCN1CC(O)=C(c2nc(-c3ccc(Cl)cc3)cs2)C1=N` gave a growth of 40.8%.
`CC(=O)n1c(-c2ccc(Cl)cc2)nc2c(c1=O)C(c1ccc(Cl)cc1)c1sc3c(Cl)cccc3c1O2` (stereo not drawn) gave a growth of 13.2%.
`CCN(CC)CCn1nc2c3c(cccc3c1=O)-c1ccccc1-2` showed a growth of 15.6%.
`Cc1cc(Cl)nc(NCc2cc(Nc3ccnc4cc(Cl)ccc34)ccc2F)n1` gave a growth of 64.7%.
In the case of `O=C(NCCCNc1cc(-c2cn(-c3ccccc3)nc2-c2cccc(O)c2)ccn1)c1ccccc1`, the growth is reported as 50.8%.
Work on `COc1ccc(-c2cc(-c3cc(OC)ccc3OC)nc(SCC(=O)c3ccccc3)c2C#N)cc1` yielded a growth of 97.3%.
With `Nc1cc2c3c(cccc3c1)C(=O)N(CCN1CCCC1)C2=O` the growth was 8.96% (active).
`COc1ccc(-c2csc(C3=C(O)CN(CCCN4CCCC4=O)C3=N)n2)cc1OC` was tested, and the growth was 63.9%.
`CCCCn1c(=O)c2c(nc(NCCc3ccc(O)c(O)c3)n2CCC)n(CCCC)c1=O` showed a growth of 82.5%.
In the case of `N#C/C(=C/C=C/c1cccc(Cl)c1)S(=O)c1ccccc1` (stereo not drawn), the growth is reported as -25.7% (active).
`O=C1OC(c2nc3ccccc3s2)=C/C1=C\c1ccc(O)cc1` gave a growth of 95.1%.
In the case of `CC/C=C\CCC/C=C1/C(=O)C=C[C@@H]1C/C=C\CCCC(=O)O`, the growth is reported as 104%.
`CC(=O)C(C)Cc1cc2c(cc1C)C(C)(C)CCC2(C)C` (stereo not drawn) gave a growth of 114%.
With `O=[N+]([O-])c1ccc(C2CC(c3ccccc3)=Nc3ccccc3S2)cc1` (stereo not drawn) the growth was 58.7%.
`COc1ccc(-c2nc3c(c(=O)n2C(C)=O)C(c2ccc(Cl)cc2)c2sc4c(Cl)cccc4c2O3)cc1` (stereo not drawn) gave a growth of 12.5%.
`FC(F)(F)c1cc(Nc2ccc3cc(OCCCN4CCOCC4)ccc3n2)ccc1Cl` gave a growth of 54.3%.
With `CC(C)CCC[C@@H](C)[C@H]1CC[C@H]2[C@@H](Nc3ccc(O)cc3)CCC[C@]12C` the growth was 38.8%.
For `O=C(N/N=C/c1ccncc1)c1ccc(C(F)(F)F)nc1Nc1cccc(C(F)(F)F)c1`, the growth was -35.9% (active).
Work on `COC(=O)[C@]12CC[C@@H](C)[C@H](C)[C@@H]1C1=CC[C@@H]3[C@@]4(C)C(C=O)=C[C@@](C)(COC(C)=O)[C@@H]4C(=O)C[C@@]3(C)[C@]1(C)CC2` yielded a growth of 46.3%.
`O=C(Nc1ccccc1)Nc1cccc(Oc2nnc(Cl)c3ccccc23)c1` was tested, and the growth was 37.2%.
Work on `N#Cc1c(-c2ccccc2)cc(-c2ccc(Nc3nc(Nc4ccc(F)cc4)nc(Nc4ccc(F)cc4)n3)cc2)nc1N` yielded a growth of 95.5%.
For `CCn1c(C)nc2cc(C(N)=O)ccc21`, the growth was 109%.
In the case of `O=C(/C=C/c1ccco1)c1ccc(Nc2nc(Nc3ccc(F)cc3)nc(Nc3ccc(Cl)cc3)n2)cc1`, the growth is reported as 61.7%.
`CC/C=C\C[C@H](O)C/C=C1/C(=O)C=C[C@@H]1C/C=C\CCCC(=O)OC` was tested, and the growth was 0.514% (active).
`N#Cc1c(-c2cccc(Cl)c2)cc(-c2cccc(Cl)c2)[nH]c1=O` was tested, and the growth was 70.8%.
For `O=C1CC(N2C(=O)/C(=C/C(Cl)=C\c3ccc([N+](=O)[O-])cc3)SC2=S)C(=O)N1c1ccc(O)cc1` (stereo not drawn), the growth was -45.8% (active).
